SENP6 inh = SENP6 protease inhibition; Q9GZR1; Recombinant SENP6 catalytic domain, aminoluciferin luminescence; inhibition, % at 10 µM; 1.8% of 330,000 active; AID 2599;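 active = inhibition above about 50% at the single tested dose, limit read from the data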;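 note: plate controls were DMSO wells with enzyme for no effect and DMSO wells lacking enzyme for full effect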
Target sequence (Q9GZR1 628-1112 limits assumed): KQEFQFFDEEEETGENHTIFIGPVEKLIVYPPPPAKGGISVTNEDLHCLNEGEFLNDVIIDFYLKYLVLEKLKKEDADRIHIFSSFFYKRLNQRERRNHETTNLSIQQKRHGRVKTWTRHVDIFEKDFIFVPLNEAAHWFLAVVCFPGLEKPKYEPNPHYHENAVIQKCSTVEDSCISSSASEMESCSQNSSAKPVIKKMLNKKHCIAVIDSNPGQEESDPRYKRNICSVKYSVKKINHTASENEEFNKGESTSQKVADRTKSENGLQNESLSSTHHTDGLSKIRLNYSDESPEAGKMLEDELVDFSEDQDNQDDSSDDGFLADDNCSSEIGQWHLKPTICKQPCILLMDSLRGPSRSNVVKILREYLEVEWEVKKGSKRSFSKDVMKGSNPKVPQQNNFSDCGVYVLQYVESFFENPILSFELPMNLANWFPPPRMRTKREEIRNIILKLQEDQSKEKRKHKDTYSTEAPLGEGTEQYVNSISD
Platelet DG rel = platelet dense granule release activity | human platelet-rich plasma, SFLLRN dense granule ATP release, luminescence | inhibition, %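 (compounds screened at 7.5 µM in platelet-rich plasma)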 | 0.22% of 300,000 active | AID 1663;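 active = mean replicate score, as percent of positive control, at or above 50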
SENP8 block-1 = inhibitors of human SENP8 protease | Q96LD8 | inhibition, % at 10 µM | purified SENP8, Z-RLRGG-aminoluciferin cleavage, luminescence | 1.2% of 330,000 active; in the data active = inhibition above about 50%
SENP7 inh = inhibitors of human SENP7 protease; Q9BQF6; recombinant SENP7, Z-RLRGG-aminoluciferin luminescence, 40 min; inhibition, % at 5 µM; 1.5% of 330,000 active; AID 434973;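 active = inhibition above about 50% at the single test dose, limit read from the data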;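 note: plate controls were DMSO with enzyme for no effect and no enzyme buffer wells for full effect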
SENP8 block-2 = SENP8 (human) protease inhibition. Q96LD8. recombinant SENP8, Nedd8 substrate fluorescence. inhibition, % at 20 µM. 0.64% of 360,000 active. AID 602440; in the data active = inhibition mostly above about 40%, no sharp cut-off; inactive = mostly below about 27%
SENP8 confirm = human SENP8 inhibition, confirmed | shares compounds with SENP7 inh | Recombinant SENP8, Z-RLRGG-aminoluciferin luminescence, 60 min | inhibition, % at 12.5 µM | 40% of 6,200 active | AID 488912;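 active = mean inhibition across replicates above about 50%, limit read from the data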
SENP6 conf = confirmation of human SENP6 protease inhibitors | recombinant SENP6, Z-RLRGG-aminoluciferin luminescence | AID 488915 | inhibition, % at 12.5 µM | shares compounds with SENP7 inh | 58% of 6,200 active
SENP7 conf = human SENP7 inhibition, confirmed | inhibition, % at 12.5 µM | shares compounds with SENP7 inh | 69% of 6,200 active | recombinant SENP7, Z-RLRGG-aminoluciferin luminescence, 40 min
Casp3 select = selectivity test for SENP inhibitors: human caspase-3 inhibition; purified caspase-3, Z-DEVD-aminoluciferin luminescence, 60 min; shares compounds with SENP7 inh; inhibition, % at 12.5 µM; 60% of 6,200 active;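 active = mean inhibition above about 50%, limit read from the data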;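 note: plate controls were enzyme with DMSO for no effect and wells without caspase-3 for full effect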
Luc interf = interferes with luciferase luminescence in SENP counter-screen. 39% of 6,200 active. Pre-incubated SENP8/Z-RLRGG-aminoluciferin, luciferase luminescence interference. shares compounds with SENP7 inh. inhibition, % at 12.5 µM. AID 488919;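 active = mean inhibition above about 50% when retested at one dose, limit read from the data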;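 note: plate controls were DMSO wells with completed reaction for no effect and substrate without enzyme for full effect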
Numbers without * were called inactive; i = inactive; nt = not tested or not shown. Hits are enriched below; roughly 2.4% of the tested compounds scored in any of these assays.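 Rule for the calls, unless noted: active = mean inhibition above about 50% in the one-dose retest (limit read from the data); inactive = the rest.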

SMILES	SENP6 inh	Platelet DG rel	SENP8 block-1	SENP7 inh	SENP8 block-2	SENP8 confirm	SENP6 conf	SENP7 conf	Casp3 select	Luc interf
CCOC(=O)N1CCC(NC(=O)CS(=O)Cc2nc(-c3ccc(Cl)cc3)oc2C)CC1 (configuration not stated)	-4	-10	-7	1	4	nt	nt	nt	nt	nt
CC(C)OC(=O)c1ccc(NC(=O)c2ccccc2)cc1	35	5	15	29	24	nt	nt	nt	nt	nt
CCNC(=O)COC(=O)c1ccc(-c2nc3ccccc3s2)s1	96*	46	96*	99*	-388	87*	96*	101*	93*	11
COc1ccccc1CCn1c(N)c(C#N)c2nc3ccccc3nc21	51*	-1	23	25	-283	-20	-6	-3	-6	-3
COc1ccc2c(c1)C=C(CN1CCN(C3CCCC3)C(CCO)C1)CO2 (configuration not stated)	-8	2	-7	-2	-6	nt	nt	nt	nt	nt
CCCOc1cc(N)ccc1C(=O)OCCN(CC)CC	-12	nt	10	3	6	nt	nt	nt	nt	nt
COCCN(C(=O)CN1CCN(S(=O)(=O)c2ccc(F)cc2)CC1)c1c(N)n(Cc2ccccc2)c(=O)[nH]c1=O	3	-2	-5	1	13	nt	nt	nt	nt	nt
Cc1ccc(-n2nc3cc(C)c(N)cc3n2)cc1	39	3	13	0	i	nt	nt	nt	nt	nt
COc1ccc(C/C(=N\OC(C)=O)c2ccc(OC)cc2)cc1	96*	3	91*	98*	10	92*	96*	102*	96*	95*
COc1ccc(NC(=O)c2scc(S(=O)(=O)C(C)C)c2N)cc1	66*	5	59*	86*	0	68*	66*	89*	82*	68*
Cc1cc(N)n(-c2nc3ccccc3s2)n1	87*	21	86*	93*	9	92*	93*	100*	93*	40
Cc1ccc(NCc2nc3ccccc3n2C)c(C)c1	76*	14	71*	79*	12	83*	83*	95*	88*	85*
Cc1ccnc(NC(=O)c2cccs2)c1	54*	37	38	57*	14	51*	51*	84*	86*	62*
Oc1cc2ccccc2cc1-c1n[nH]c(=S)o1	91*	-4	94*	75*	-275	98*	98*	101*	96*	96*
COc1ccccc1N/C=C/c1onc(C)c1[N+](=O)[O-]	99*	64*	96*	99*	22	84*	95*	96*	92*	11
Fc1ccc(-c2nc3n(n2)Cc2ccccc2-3)cc1	100*	nt	95*	99*	19	93*	98*	102*	98*	64*
COc1ccc2nc(NC(=O)Nc3cccc4ccccc34)sc2c1	0	-9	-10	-5	-151	nt	nt	nt	nt	nt
Cc1cccc(/N=C/c2sc3ccccc3c2O)n1	80*	51*	62*	90*	-359	44	44	15	15	12
Cc1ccccc1N1C(=O)c2cccc3cccc(c23)C1=O	-11	-1	7	4	-11	nt	nt	nt	nt	nt
CCOc1ccc(CNc2nc3ccccc3n2C)cc1	84*	-1	56*	69*	20	-3	59*	88*	86*	72*
Cc1cnc(NC(=O)c2cccs2)s1	69*	4	50	57*	-9	62*	60*	86*	84*	34
Cc1nn(C)cc1/C=C/C(=O)c1ccc(O)cc1	53*	9	31	-4	-4	-10	-16	-13	4	38
O=C(Nc1ccc2c(c1)OCO2)c1ccccn1	66*	nt	53*	57*	12	71*	71*	88*	89*	73*

Screening results deposited in PubChem BioAssay by several laboratories.
